Experimental data from paper PMC7862700, “An all-to-all approach to the identification of sequence-specific readers for epigenetic DNA modifications on cytosine”.

Legend:
Experiment in all cases: DAPPL (digital affinity profiling via proximity ligation, sequencing); 10 mM Tris-HCl pH 7.5, 50 mM NaCl, 1 mM DTT, 4% glycerol, room temperature, 30 min; GST-TFs on glutathione beads, 16-mer random dsDNA library, 0.1% formaldehyde crosslink after washing; high values mean tight binding
Settings in all cases: protein: recombinant; tags: N-terminal GST; dsDNA, one strand shown
FEV = molecular target: T1, FEV (Homo sapiens, UniProt Q99581 1-238)
T1 sequence: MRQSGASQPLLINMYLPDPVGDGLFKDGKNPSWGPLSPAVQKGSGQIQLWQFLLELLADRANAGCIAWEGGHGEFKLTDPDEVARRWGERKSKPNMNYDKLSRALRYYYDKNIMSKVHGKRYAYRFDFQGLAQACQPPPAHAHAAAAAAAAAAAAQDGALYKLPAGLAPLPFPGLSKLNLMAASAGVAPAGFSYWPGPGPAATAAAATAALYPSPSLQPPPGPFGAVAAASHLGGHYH
Outline: (§1)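 Sequencing on an Illumina NextSeq500 followed washing, crosslinking with 0.1% formaldehyde, proximity ligation (BsaI/T4 ligase, 1 h, 37 °C) and PCR amplification of pools that had been incubated for 30 min at room temperature with 200 nmole of a random double-stranded 16-mer DNA library in Tris/NaCl/DTT/glycerol buffer. Each pool held DNA-barcoded human transcription factors, expressed in yeast as GST fusions and captured on glutathione beads, plus a tag-only sample. Binding signal is a hexamer's read frequency for a factor divided by its frequency in the tag-only sample.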

SPIC = molecular target: T2, SPIC (Homo sapiens, UniProt Q8N5J4 1-248)
T2 sequence: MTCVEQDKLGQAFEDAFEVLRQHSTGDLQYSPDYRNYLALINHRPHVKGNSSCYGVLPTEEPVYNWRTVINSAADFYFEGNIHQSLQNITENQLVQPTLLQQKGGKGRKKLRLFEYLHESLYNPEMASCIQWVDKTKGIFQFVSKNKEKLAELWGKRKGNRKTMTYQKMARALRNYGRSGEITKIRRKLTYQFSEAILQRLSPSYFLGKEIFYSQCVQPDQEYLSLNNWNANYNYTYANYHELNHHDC
Outline: as §1

ERF = molecular target: T3, ERF (Homo sapiens, UniProt P50548 1-548)
T3 sequence: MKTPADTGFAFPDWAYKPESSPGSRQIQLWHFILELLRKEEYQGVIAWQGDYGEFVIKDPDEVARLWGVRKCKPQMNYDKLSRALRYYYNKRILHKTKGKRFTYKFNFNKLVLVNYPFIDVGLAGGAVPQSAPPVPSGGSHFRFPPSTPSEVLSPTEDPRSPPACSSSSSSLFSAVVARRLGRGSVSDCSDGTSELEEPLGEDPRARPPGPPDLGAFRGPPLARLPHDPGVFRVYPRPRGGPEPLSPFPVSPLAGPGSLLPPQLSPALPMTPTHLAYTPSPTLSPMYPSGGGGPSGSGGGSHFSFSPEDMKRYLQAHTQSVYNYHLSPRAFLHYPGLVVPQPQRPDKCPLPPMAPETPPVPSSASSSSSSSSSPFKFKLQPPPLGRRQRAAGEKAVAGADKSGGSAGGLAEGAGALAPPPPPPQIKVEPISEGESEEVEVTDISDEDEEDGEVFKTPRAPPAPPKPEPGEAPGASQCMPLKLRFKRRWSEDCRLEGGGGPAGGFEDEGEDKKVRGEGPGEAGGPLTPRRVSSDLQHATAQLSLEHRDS
Outline: as §1

ETV3L = molecular target: T4, ETV3L (Homo sapiens, UniProt Q6ZN32 1-361)
T4 sequence: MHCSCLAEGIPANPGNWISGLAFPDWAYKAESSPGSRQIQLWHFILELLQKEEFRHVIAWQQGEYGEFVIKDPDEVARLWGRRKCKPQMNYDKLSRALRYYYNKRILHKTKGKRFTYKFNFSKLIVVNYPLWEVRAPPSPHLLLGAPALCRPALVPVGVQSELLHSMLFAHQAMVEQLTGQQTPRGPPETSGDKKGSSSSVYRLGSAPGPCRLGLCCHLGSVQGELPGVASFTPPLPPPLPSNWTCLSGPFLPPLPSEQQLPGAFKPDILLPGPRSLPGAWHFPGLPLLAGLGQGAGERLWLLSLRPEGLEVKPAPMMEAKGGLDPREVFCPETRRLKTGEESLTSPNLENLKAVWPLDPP
Outline: as §1

SPDEF = molecular target: T5, SPDEF (Homo sapiens, UniProt O95238 1-335)
T5 sequence: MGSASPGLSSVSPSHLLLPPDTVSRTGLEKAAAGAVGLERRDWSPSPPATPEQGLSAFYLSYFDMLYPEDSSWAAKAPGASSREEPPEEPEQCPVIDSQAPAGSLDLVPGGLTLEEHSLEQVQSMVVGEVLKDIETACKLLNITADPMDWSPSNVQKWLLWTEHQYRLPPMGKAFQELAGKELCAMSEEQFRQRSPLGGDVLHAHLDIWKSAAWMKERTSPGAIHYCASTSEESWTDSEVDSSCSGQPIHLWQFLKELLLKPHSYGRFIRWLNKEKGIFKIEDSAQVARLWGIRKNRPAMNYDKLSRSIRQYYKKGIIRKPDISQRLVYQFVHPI
Outline: as §1

ETV7 = molecular target: T6, ETV7 (Homo sapiens, UniProt Q9Y603 1-341)
T6 sequence: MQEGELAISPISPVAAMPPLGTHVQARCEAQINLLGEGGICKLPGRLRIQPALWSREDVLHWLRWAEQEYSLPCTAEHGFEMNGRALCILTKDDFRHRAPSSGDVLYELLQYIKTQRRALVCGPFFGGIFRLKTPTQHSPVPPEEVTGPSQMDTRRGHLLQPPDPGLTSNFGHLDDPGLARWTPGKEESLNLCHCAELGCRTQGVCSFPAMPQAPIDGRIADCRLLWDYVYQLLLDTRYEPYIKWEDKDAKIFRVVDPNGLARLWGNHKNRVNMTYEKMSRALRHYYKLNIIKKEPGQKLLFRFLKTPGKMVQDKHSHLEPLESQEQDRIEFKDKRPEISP
Outline: as §1

ETV3 = molecular target: T7, ETV3 (Homo sapiens, UniProt P41162-2 1-143)
T7 sequence: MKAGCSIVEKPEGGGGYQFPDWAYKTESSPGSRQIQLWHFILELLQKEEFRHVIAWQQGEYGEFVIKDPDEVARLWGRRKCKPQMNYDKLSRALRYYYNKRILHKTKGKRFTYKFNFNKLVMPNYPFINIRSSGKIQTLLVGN
Outline: as §1

ETV6 = ETV6 (Homo sapiens, UniProt P41212 1-452)
Outline: as §1

ETV6, sequence (P41212 whole entry): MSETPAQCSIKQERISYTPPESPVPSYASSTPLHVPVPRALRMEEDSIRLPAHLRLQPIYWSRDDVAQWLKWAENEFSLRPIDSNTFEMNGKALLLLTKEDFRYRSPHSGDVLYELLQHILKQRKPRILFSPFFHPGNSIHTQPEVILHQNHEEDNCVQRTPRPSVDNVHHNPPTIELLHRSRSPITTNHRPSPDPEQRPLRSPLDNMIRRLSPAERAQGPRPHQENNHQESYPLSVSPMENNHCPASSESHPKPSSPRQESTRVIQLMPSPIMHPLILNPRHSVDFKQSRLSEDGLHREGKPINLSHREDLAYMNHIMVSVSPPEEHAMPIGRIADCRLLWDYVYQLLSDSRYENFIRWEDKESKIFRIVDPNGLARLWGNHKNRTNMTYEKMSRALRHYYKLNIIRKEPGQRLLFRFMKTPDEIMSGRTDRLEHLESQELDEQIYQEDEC

GCGACA
binding signal (FEV): 1.02 fold enrichment (6-mer frequency, TF over GST control)
binding signal (SPIC): 1.03 fold enrichment (6-mer frequency, TF over GST control)
binding signal (ERF): 1.04 fold enrichment (6-mer frequency, TF over GST control)
binding signal (ETV3L): 1.04 fold enrichment (6-mer frequency, TF over GST control)
binding signal (SPDEF): 1 fold enrichment (6-mer frequency, TF over GST control)
binding signal (ETV7): 1.05 fold enrichment (6-mer frequency, TF over GST control)
binding signal (ETV3): 1.01 fold enrichment (6-mer frequency, TF over GST control)
binding signal (ETV6): 1.04 fold enrichment (6-mer frequency, TF over GST control)
